Values joined by “and” are separate entries in the source; they are usually repeats but may differ in a detail not shown here. Identical values can stand only once.
system: TDF; assay: H1.0 immunofluorescence intensity relative to DMSO (% of DMSO); higher = stronger H1.0 induction, active = 120 or more; details: concentration: 10 µM; 24 h
Method in brief: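 Using 384-well plates with 800 cells per well in RPMI plus 10% FBS, HCC1569 and TDF cells were exposed to compounds at 10 µM, in triplicate, for 24 h at 37 °C. Imaging of six fields per well at ×10 followed H1.0 and DAPI staining. The reported quantity, H1.0 nuclear intensity or cell number, is a median of replicates given as percent of the plate control, and HCC1569 values were smoothed for positional effects.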
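Further: TDF is a line of transformed human dermal fibroblasts of mesenchymal origin.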

H1.0 immunofluorescence intensity, active:
CN1CCC(c2c(O)cc(O)c3c(=O)cc(-c4ccccc4Cl)oc23)C(O)C1 (centres undefined) [Alvocidib] 132
COC(=O)Nc1nc2ccc(C(=O)c3ccc(F)cc3)cc2[nH]1 [Flubendazole] 151
Cc1cc(Nc2nc(NC(C)c3ccc(F)cc3)c(C#N)cc2F)n[nH]1 (centres undefined) 167

H1.0 immunofluorescence intensity, inactive:
Clc1ccc(COC(Cn2ccnc2)c2ccc(Cl)cc2Cl)c(Cl)c1 (centres undefined) [Miconazole] 101
CC1=CCC2(C)CCC(O)(C(C)C)C2C(OC(=O)c2ccc(O)cc2)C1 (centres undefined) [Ferutinin] 97.8
O=C(O)C=Cc1ccc(O)c(O)c1 [Caffeic Acid] 87.2
O=C(O)c1cc(O)ccc1O [Gentisic acid] 98.5
COc1ccc(-c2cnc3c(-c4ccsc4)cnn3c2)cc1 [VEGF Receptor 2 Kinase Inhibitor IV] 89
Nc1c2c(nc3ccccc13)CCCC2 [Tacrine] 95.7
Cc1cc(Cc2cc(C)cc(C(C)(C)C)c2O)c(O)c(C(C)(C)C)c1 96.7 and 99.5
CC1(C)CCCC(C)(C2CCC3(C)C2C(O)CC2C4(C)CCC(O)C(C)(C)C4CCC23C)O1 (centres undefined) [Panaxadiol] 91.8
Oc1cc(O)cc(/C=C/c2ccc(Br)cc2)c1 [5-[(E)-2-(4-bromophenyl)ethenyl]-1,3-benzenediol] 95.4
O=C(O)CCCC=CCC1C(O)CC(O)C1C=CC(O)COc1cccc(C(F)(F)F)c1 (centres undefined) [Fluprostenol] 92.2
CCOC(=O)C=C(C)C=CC=C(C)C=Cc1c(C)cc(OC)c(C)c1C [Etretinate] 101
CCC(=O)OC1(C(=O)CCl)C(C)CC2C3CCC4=CC(=O)C=CC4(C)C3(F)C(O)CC21C (centres undefined) [Clobetasol Propionate] 87.8
NC(=O)c1ncn(C2OC(CO)C(O)C2O)c1O (centres undefined) [Mizoribine] 91.2
CCCCCCCCCCCCCCCC(=O)NCC(COP(=O)([O-])OCC[N+](C)(C)C)OCC (racemic) [rac-2-Ethoxy-3-hexadecanamido-1-propylphosphocholine] 97.5
O=c1c(O)c(-c2ccc(O)cc2O)oc2cc(O)cc(O)c12 [Morin] 89.4
CCCCCC(O)C=CC1C(O)CC2OC(=CCCCC(=O)[O-])CC21.[Na+] (centres undefined) [Prostaglandin I2 Na] 94.1
Cc1c[nH]c(C=C2C(=O)Nc3ccccc32)c1CCC(=O)O 95.4
Oc1cc2c(cc1O)C(c1ccccc1)CNCC2 (racemic) 92.2
CN1CC(O)C(O)C(O)C1CO (centres undefined) [N-Methyl-1-deoxynojirimycin] 109
COC(=O)C(c1ccccc1Cl)N1CCc2sccc2C1 (centres undefined) [Clopidogrel] 97.3
CCCCCCCCC#CCC#CCC#CCCCC(=O)O [5,8,11-Eicosatriynoic acid] 107
CC(C)C[C@H](NC(=O)C(O)[C@H](N)Cc1ccc([N+](=O)[O-])cc1)C(=O)O.Cl (some centres undefined) 95.3
O=c1c(O)c(-c2ccc(O)cc2)oc2cc(O)cc(O)c12 [Kaempferol] 93.5
NC(N)=NC(=O)c1nc(Cl)c(N)nc1N [Amiloride] 97.3
CC1=NN(c2ccccc2)C(=O)C1 93.5
CC1(C)CCC=[N+]1[O-] [5,5-Dimethyl-1-pyrroline-N-oxide] 94.2
O=c1c(-c2ccc(O)cc2)coc2cc(O)cc(O)c12 96.6
Cl.N[C@@H](CCC(=O)O)C(=O)O [L-Glutamic acid hydrochloride] 90.1
Cn1cc(C2=C(c3ccc(Cl)cc3Cl)C(=O)NC2=O)c2ccccc21 104 and 105
CC1(C)CCC(NC(=O)C(N)CCC(=O)O)CC1 (centres undefined) 85.3
COc1ccc2cc3[n+](cc2c1OC)CCc1cc2c(cc1-3)OCO2.Cl 97.4

— the supplement of paper PMC7156485
